In PubChem BioAssay (EPA / NIEHS) one finds outcome and AC50 data, which are given here for 3 molecules.

Conditions in all cases: mRNA level, 48 h; actives raise or lower the signal
Read-out in test [1]: Bcl-2 (BAD) gene, BAD (gene 572)
In words: LTEA_HepaRG_BAD: Life Technologies and Expression Analysis (LTEA) Assay for Bcl-2 (BAD) gene using HepaRG (AID 2283469). The essentials:
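HepaRG, 48 h exposure, 8-pt half-log curve from 100 uM in 0.5% DMSO, duplicates. Readout: TaqMan qRT-PCR for BAD mRNA, housekeeping-normalised (ACTB/GAPDH/POLR2A); gain or loss fitted against DMSO baseline.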

Read-out in test [2]: Bcl-2 (BAX) gene, BAX (gene 581)
Put plainly: LTEA_HepaRG_BAX: Life Technologies and Expression Analysis (LTEA) Assay for Bcl-2 (BAX) gene using HepaRG (AID 2283470). The essentials: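 qRT-PCR read-out of BAX mRNA, normalized to three housekeeping genes, after 48 h chemical exposure of human HepaRG cells in serum-free induction medium; eight-point half-log series, top 100 uM, 0.5% DMSO vehicle; bidirectional fit versus DMSO.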

Read-out in test [3]: adenosine kinase (ADK) gene, ADK (gene 132)
In words: LTEA_HepaRG_ADK: Life Technologies and Expression Analysis (LTEA) Assay for adenosine kinase (ADK) gene using HepaRG (AID 2283471). In a few lines:
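ADK expression quantified by qRT-PCR, normalised to three housekeeping genes, after 48 h exposure of HepaRG cells to eight concentrations (top 100 uM, half-log steps, duplicate, 0.5% DMSO). Up- or down-regulation fitted relative to vehicle.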

Read-out in test [4]: Alpha-fetoprotein (AFP) gene, AFP (gene 174)
In words: LTEA_HepaRG_AFP: Life Technologies and Expression Analysis (LTEA) Assay for Alpha-fetoprotein (AFP) gene using HepaRG (AID 2283472). The essentials:
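qRT-PCR (Fluidigm TaqMan) readout of AFP transcript, normalized to three housekeeping genes, fitted bidirectionally against 0.5% DMSO baseline. HepaRG cells received chemicals for 48 h in serum-free induction medium, top concentration 100 uM, half-log steps.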

Read-out in another test: BCL2L11 (gene 10018)
In words: LTEA_HepaRG_BCL2L11: Life Technologies and Expression Analysis (LTEA) Assay for Bcl-2 (BCL2L11) gene using HepaRG (AID 2283473). The essentials:
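BCL2L11 transcript levels are measured by Fluidigm qRT-PCR, normalized to three housekeeping genes. HepaRG cultures were plated 48 h, then treated 48 h with test chemical (top 100 uM, half-log, 0.5% DMSO vehicle); curves were fitted bidirectionally against DMSO.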

Read-out in test [5]: Apolipoprotein A-V (APOA5) gene, APOA5 (gene 116519)
In words: LTEA_HepaRG_APOA5: Life Technologies and Expression Analysis (LTEA) Assay for Apolipoprotein A-V (APOA5) gene using HepaRG (AID 2283474). In a few lines: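 APOA5 transcript levels were quantified by qRT-PCR, normalized to three housekeeping genes, after 48 h chemical treatment of HepaRG cells (8 points, 100 uM maximum, half-log steps, 0.5% DMSO). Curves fitted in both directions against vehicle.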

Read-out in test [6]: Apoptosis regulator Bcl-2 (Homo sapiens) (UniProt P10415)
In words: LTEA_HepaRG_BCL2: Life Technologies and Expression Analysis (LTEA) Assay for Bcl-2 gene using HepaRG (AID 2283475). In a few lines: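 qRT-PCR read-out (Fluidigm TaqMan) of BCL2 transcript, normalised to three housekeeping genes, after 48 h chemical exposure of HepaRG cells; 8-point half-log series, top 100 uM, 0.5% DMSO vehicle. Gain or loss of signal fitted relative to DMSO baseline.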

Read-out in test [7]: Bcl-2 (BID) gene, BID (gene 637)
In words: LTEA_HepaRG_BID: Life Technologies and Expression Analysis (LTEA) Assay for Bcl-2 (BID) gene using HepaRG (AID 2283476). The essentials: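 HepaRG, 48 h exposure, 8-pt half-log series, top 100 uM, 0.5% DMSO vehicle, duplicates. Readout: BID mRNA by TaqMan qRT-PCR; housekeeping-normalized; bidirectional curve fit vs DMSO baseline.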

Read-out in a further test: Caspase-3 (Homo sapiens) (UniProt P42574)
Put plainly: LTEA_HepaRG_CASP3: Life Technologies and Expression Analysis (LTEA) Assay for cysteine-aspartic acid protease (CASP3) using HepaRG (AID 2283477). The essentials:
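Expression of CASP3 was quantified by TaqMan qRT-PCR against three housekeeping genes (ACTB, GAPDH, POLR2A), bidirectionally versus 0.5% DMSO. HepaRG cultures received compounds in duplicate, top 100 uM with half-log steps, for 48 h in serum-free induction medium.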

Read-out in test [8]: Cytochrome P450 (CYP24A1), CYP24A1 (gene 1591)
Put plainly: LTEA_HepaRG_CYP24A1: Life Technologies and Expression Analysis (LTEA) Assay for Cytochrome P450 (CYP24A1) using HepaRG (AID 2283478). In a few lines: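 mRNA of CYP24A1 quantified by TaqMan qRT-PCR (ACTB/GAPDH/POLR2A normalization) after 48 h chemical exposure of HepaRG cells, top concentration 100 uM, half-log steps, 0.5% DMSO vehicle, duplicates. Curves fitted bidirectionally against DMSO baseline.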

Read-out in test [9]: Cytochrome P450 (CYP1A2), CYP1A2 (gene 1544)
In words: LTEA_HepaRG_CYP1A2: Life Technologies and Expression Analysis (LTEA) Assay for Cytochrome P450 (CYP1A2) using HepaRG (AID 2283479). In a few lines:
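CYP1A2 transcript measured by TaqMan qRT-PCR against three housekeeping genes after 48-hour chemical exposure of HepaRG cells. Eight-point half-log series topping at 100 uM in 0.5% DMSO, duplicates; gain or loss fitted relative to vehicle.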

Read-out in test [10]: Cytochrome P450 (CYP2B6), CYP2B6 (gene 1555)
Put plainly: LTEA_HepaRG_CYP2B6: Life Technologies and Expression Analysis (LTEA) Assay for Cytochrome P450 (CYP2B6) using HepaRG (AID 2283481). In a few lines: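 CYP2B6 transcript level quantified by qRT-PCR against three housekeeping genes, fitted bidirectionally relative to DMSO. HepaRG cultures received chemicals for 48 h, 8-point half-log series from 100 uM in 0.5% DMSO, duplicate wells, serum-free induction medium.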

Read-out in test [11]: Cytochrome P450 2C19 (Homo sapiens) (UniProt P33261)
Put plainly: LTEA_HepaRG_CYP2C19: Life Technologies and Expression Analysis (LTEA) Assay for CYP2C19 using HepaRG (AID 2283482). In a few lines: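 CYP2C19 transcript levels by qRT-PCR, normalized to three housekeeping genes, in HepaRG cells after 48 h chemical exposure. Eight-point half-log series topping at 100 uM, 0.5% DMSO vehicle. Increases and decreases both fitted against DMSO.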

Read-out in a further test: CYP2C8 (gene 1558)
Put plainly: LTEA_HepaRG_CYP2C8: Life Technologies and Expression Analysis (LTEA) Assay for CYP2C8 using HepaRG (AID 2283483). The essentials:
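HepaRG (human liver line), 48 h chemical exposure, 8-pt half-log series from 100 uM, 0.5% DMSO vehicle. Readout: CYP2C8 transcript by qRT-PCR, housekeeping-normalized. Bidirectional fit vs DMSO baseline.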

Read-out in the next test: CYP2E1 (gene 1571)
Put plainly: LTEA_HepaRG_CYP2E1: Life Technologies and Expression Analysis (LTEA) Assay for CYP2E1 using HepaRG (AID 2283485). The essentials:
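CYP2E1 transcript was measured by TaqMan qRT-PCR in human HepaRG cultures after 48 h chemical exposure (top 100 uM, half-log steps, 0.5% DMSO vehicle). Housekeeping-gene normalization; gain or loss fitted relative to DMSO baseline.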

Read-out in another test: CYP4A11 (gene 1579)
In words: LTEA_HepaRG_CYP4A11: Life Technologies and Expression Analysis (LTEA) Assay for CYP4A11 using HepaRG (AID 2283486). The essentials:
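Readout is CYP4A11 transcript level by qRT-PCR, normalized to three housekeeping genes and fitted bidirectionally against 0.5% DMSO. Human HepaRG cells were treated 48 h, in duplicate, with an 8-point half-log series topping at 100 uM.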

Read-out in test [12]: Cytochrome P450 3A4 (Homo sapiens) (UniProt P08684)
In words: LTEA_HepaRG_CYP3A4: Life Technologies and Expression Analysis (LTEA) Assay for CYP3A4 using HepaRG (AID 2283487). In a few lines:
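Differentiated HepaRG cells, plated 48 h, then dosed 48 h in serum-free induction medium with 0.5% DMSO, 8 half-log concentrations up to 100 uM, duplicate. CYP3A4 mRNA by qRT-PCR, normalized to ACTB/GAPDH/POLR2A; bidirectional fit versus DMSO.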

Read-out in test [13]: DNA damage-inducible transcript 3 (DDIT3), DDIT3 (gene 1649)
In words: LTEA_HepaRG_DDIT3: Life Technologies and Expression Analysis (LTEA) Assay for DNA damage-inducible transcript 3 (DDIT3) using HepaRG (AID 2283488). The essentials:
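qRT-PCR readout (Fluidigm TaqMan), housekeeping-normalized to ACTB, GAPDH, POLR2A. HepaRG cells, 48 h exposure, 8-point half-log series from 100 uM in 0.5% DMSO, duplicates. Gain or loss of signal fitted against DMSO baseline.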

Read-out in test [14]: cysteine-aspartic acid protease (CASP8), CASP8 (gene 841)
In words: LTEA_HepaRG_CASP8: Life Technologies and Expression Analysis (LTEA) Assay for cysteine-aspartic acid protease (CASP8) using HepaRG (AID 2283480). The essentials:
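qRT-PCR readout of CASP8 mRNA, normalized to three housekeeping genes, after 48 h chemical exposure of HepaRG cells; 8-point half-log series, top 100 uM, 0.5% DMSO vehicle. Bidirectional curve fitting against DMSO baseline.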

Read-out in the next test: CYP2C9 (gene 1559)
In words: LTEA_HepaRG_CYP2C9: Life Technologies and Expression Analysis (LTEA) Assay for CYP2C9 using HepaRG (AID 2283484). In a few lines:
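HepaRG, 48 h dosing, 8-pt half-log series, top 100 uM, 0.5% DMSO vehicle. Read-out: CYP2C9 transcript by TaqMan qRT-PCR, housekeeping-normalized (ACTB/GAPDH/POLR2A). Gain or loss fitted vs DMSO baseline.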

Active and inactive are the calls of the source. How the source made its calls: active means hit-call score of the fitted dose curve at least 0.9, where 1 is the maximum; inactive means score below 0.9.

Sequence of Cytochrome P450 2C19 (Homo sapiens) (P33261 whole entry, looked up): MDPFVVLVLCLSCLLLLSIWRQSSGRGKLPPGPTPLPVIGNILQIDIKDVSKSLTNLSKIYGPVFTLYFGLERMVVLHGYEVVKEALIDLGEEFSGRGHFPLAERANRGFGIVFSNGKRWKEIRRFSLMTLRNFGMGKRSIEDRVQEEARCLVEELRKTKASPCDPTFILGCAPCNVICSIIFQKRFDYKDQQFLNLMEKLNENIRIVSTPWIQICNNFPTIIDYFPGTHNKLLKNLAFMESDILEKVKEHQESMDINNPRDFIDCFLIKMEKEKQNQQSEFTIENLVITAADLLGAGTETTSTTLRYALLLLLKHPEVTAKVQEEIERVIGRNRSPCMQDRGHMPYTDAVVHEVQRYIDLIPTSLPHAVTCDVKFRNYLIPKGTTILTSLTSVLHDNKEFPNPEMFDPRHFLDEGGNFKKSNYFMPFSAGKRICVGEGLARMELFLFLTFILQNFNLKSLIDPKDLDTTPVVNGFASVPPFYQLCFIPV
Sequence of Caspase-3 (Homo sapiens) (P42574 whole entry, looked up): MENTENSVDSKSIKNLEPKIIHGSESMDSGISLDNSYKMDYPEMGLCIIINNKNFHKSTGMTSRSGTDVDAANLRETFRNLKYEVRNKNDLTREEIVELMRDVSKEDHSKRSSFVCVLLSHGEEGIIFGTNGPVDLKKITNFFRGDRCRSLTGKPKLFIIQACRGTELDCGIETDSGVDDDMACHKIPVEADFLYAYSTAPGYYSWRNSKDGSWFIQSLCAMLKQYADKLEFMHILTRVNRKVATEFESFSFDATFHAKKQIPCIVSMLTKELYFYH
Sequence of Apoptosis regulator Bcl-2 (Homo sapiens) (P10415 whole entry, looked up): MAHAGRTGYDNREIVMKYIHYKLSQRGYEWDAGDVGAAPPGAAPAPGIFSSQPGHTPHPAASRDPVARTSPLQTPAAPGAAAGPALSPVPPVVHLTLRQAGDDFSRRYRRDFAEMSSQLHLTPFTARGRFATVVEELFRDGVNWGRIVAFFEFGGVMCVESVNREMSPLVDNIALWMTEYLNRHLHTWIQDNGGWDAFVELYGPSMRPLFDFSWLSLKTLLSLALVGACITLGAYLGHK
Sequence of Cytochrome P450 3A4 (Homo sapiens) (P08684 whole entry, looked up): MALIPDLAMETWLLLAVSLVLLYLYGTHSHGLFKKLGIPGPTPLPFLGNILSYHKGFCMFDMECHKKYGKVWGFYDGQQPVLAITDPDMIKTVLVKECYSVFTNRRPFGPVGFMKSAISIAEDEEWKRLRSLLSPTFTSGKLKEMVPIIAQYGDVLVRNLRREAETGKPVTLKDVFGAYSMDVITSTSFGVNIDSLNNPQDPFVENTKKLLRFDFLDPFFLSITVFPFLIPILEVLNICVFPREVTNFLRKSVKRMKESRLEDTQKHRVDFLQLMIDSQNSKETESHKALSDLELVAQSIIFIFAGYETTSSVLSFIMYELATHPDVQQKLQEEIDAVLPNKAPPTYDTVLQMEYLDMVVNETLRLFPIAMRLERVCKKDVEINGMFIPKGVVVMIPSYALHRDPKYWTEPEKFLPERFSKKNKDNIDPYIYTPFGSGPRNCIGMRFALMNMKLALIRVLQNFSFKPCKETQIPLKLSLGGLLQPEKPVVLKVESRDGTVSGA

With `CC(=O)OCCOCCOCCOC(C)=O`, the molecule was classed as inactive (in [1]; in test [2]; in test [3]; in [4]; in the test with BCL2L11 (gene 10018); in [5]). Further, the molecule was classed as inactive (in test [6]; in test [7]; in the test with Caspase-3 (Homo sapiens); in test [8]; in test [9]; in test [10]). Further, the outcome (in [11]; in the test with CYP2C8 (gene 1558); in the test with CYP2E1 (gene 1571); with CYP4A11 (gene 1579); in [12]; in test [13]) was inactive.

On to `C=CCOC(=O)c1ccccc1C(=O)OCC=C`, for which the call (in test [1]; in test [2]; in [3]; in test [4]; with BCL2L11 (gene 10018); in test [5]) was inactive. Besides, the outcome (in [6]; in test [7]; with Caspase-3 (Homo sapiens); in [8]; in test [9]; in test [11]) was inactive. Further, the molecule was called inactive (with CYP2C8 (gene 1558); with CYP2E1 (gene 1571); with CYP4A11 (gene 1579); in test [12]; in [13]).

`CCOC(=O)CCC(=O)OCC`: the result in [1], in test [2], in test [4], in [5], in test [6] and in test [7] was inactive. Also, the call (in the test with Caspase-3 (Homo sapiens); in test [8]; in test [9]; in test [11]; in the test with CYP2C8 (gene 1558); in the test with CYP2C9 (gene 1559)) was inactive. Further, the call (in the test with CYP2E1 (gene 1571); with CYP4A11 (gene 1579); in [12]; in [13]) was inactive. The half-maximal activity concentration (AC50) in test [3] is 79.3 µM (active); in [14] it was 87.3 µM (active); in test [10], 19.3 µM (active).
